PNC assembly inh: perinucleolar compartment assembly inhibition; PC3M PTB-GFP, PNC prevalence imaging, 16 h; hits give low values; activity change (PNC), negative = inhibition, % at 10 µM; 140,000 tested, 3.1% active;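 active = readout at or below -70, meaning at least 70% loss of cells showing the perinucleolar compartment, a nuclear body marking cancer cells; inconclusive = readout between -30 and a set limit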;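 also: plate controls were DMSO wells for no effect and camptothecin positive control wells for full effect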
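Compounds are pinned in duplicate onto adhered PC3M cells stably expressing GFP-tagged PTB and incubated 16 h at 37 C. Cells are then fixed, nuclei stained with Hoechst, and PNC-positive cells counted.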
ALOX12 inhib: blocks human 12-lipoxygenase activity; P18054; purified 12-hLO, xylenol orange hydroperoxide absorbance; Potency, µM (titrated, usually from 57.1 µM), inactives show at the highest dose activity change, negative = inhibition, most hits filed as inhibitors; 150,000 tested, 0.12% active; AID 1452; active = well fitted inhibition curve with a large enough effect; inconclusive = small, poorly fitted or top-dose-only effect; also: potency is read from the fitted curve at half-maximal effect; nearly all actives have a fitted effect of over 55% in size
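150 nM 12hLO, 25 mM Hepes pH 7.0 + 0.01% Triton X-100; cpd preinc 15 min RT; 40 uM arachidonic acid, 30 min RT; Fe-XO 30 min; A573/A405 ratio as read-out.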
HPGD block: inhibitors of human 15-hydroxyprostaglandin dehydrogenase (HPGD). 150,000 tested, 4.3% active. Potency, µM, without a hit: at the top dose activity change, negative = inhibition, usual class: inhibitors. purified HPGD, NADH fluorescence kinetic, PGE2 substrate. P15428; also: potency is read from the fitted curve at half-maximal effect
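20 nM HPGD preincubated 15 min at room temperature with compound in 50 mM Tris-HCl pH 8, 0.01% Tween 20. Started with 1 mM NAD+ and 30 uM prostaglandin E2; NADH fluorescence (360/450 nm) read 5 times over 30-s intervals, last minus first.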
ALDH1A1 block: blocks purified human ALDH1A1 activity. Potency, µM (highest dose often 75.3 µM), for the others: top-dose activity, negative = inhibition, hits mostly inhibitors. Purified ALDH1A1, NADH fluorescence, propionaldehyde substrate. AID 1030. 220,000 tested, 7.3% active. P00352;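 also: potency is read from the fitted curve at half-maximal effect; plate controls were no enzyme wells and a reference inhibitor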
Target sequence (P00352 whole entry, looked up): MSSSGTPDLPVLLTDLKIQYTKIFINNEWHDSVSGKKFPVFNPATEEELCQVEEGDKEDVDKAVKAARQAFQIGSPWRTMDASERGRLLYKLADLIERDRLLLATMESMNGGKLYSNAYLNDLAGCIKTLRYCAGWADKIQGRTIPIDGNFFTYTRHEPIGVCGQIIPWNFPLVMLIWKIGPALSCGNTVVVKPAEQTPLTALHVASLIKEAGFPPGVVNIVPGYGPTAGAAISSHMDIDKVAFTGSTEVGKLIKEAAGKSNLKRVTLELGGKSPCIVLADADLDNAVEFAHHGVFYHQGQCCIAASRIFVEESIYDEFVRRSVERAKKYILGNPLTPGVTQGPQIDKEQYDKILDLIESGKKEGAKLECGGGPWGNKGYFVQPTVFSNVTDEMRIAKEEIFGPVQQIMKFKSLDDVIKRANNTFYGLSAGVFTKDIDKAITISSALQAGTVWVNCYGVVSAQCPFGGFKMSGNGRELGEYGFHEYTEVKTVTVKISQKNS
LMNA splice mod: changes lamin A minigene splicing in HeLa cells | HeLa LMNA splicing GFP/RFP minigene ratio, 48 h | Potency, µM (titrated, usually from 46.1 µM), without a hit: at the highest dose ratio change, negative = inhibition, hits mostly inhibitors | 200,000 tested, 0.01% active; active = well fitted inhibition curve with a large enough effect in the signal ratio, with a control signal flat, not every such curve was filed as active; inconclusive = small, poorly fitted or top-dose-only effect, or effect the other way, or a change in a side signal; the % refers to the signal ratio; also: potency is read from the fitted curve at half-maximal effect
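Read-out is the ratio of GFP to DsRed2 object intensity, acquired by 488 nm laser-scanning cytometry on HeLa lamin A-EGFP minigene reporter cells. Compound incubation 48 hrs at 37 °C in Opti-MEM with 2% FBS; DMSO 0.5% final.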
* = called active by the depositor; [ ] = another dose, or the depositor's remark. Sampled rows, rich in hits. Any-hit rate of the full collection: about 10%. Unless noted, calls follow the shape of the dose curve; as a rule, active = well fitted inhibition curve with a large enough effect (not every such curve was filed as active); inconclusive = small, poorly fitted or top-dose-only effect, or another doubt; inactive = no such curve, though single readings can be large or run the other way. Unless noted, % is scaled to controls: 0 for no effect and ±100 for the full control effect.

For O=C(O)CCn1cc(C=C2C(=O)NC(=S)NC2=O)c(-c2ccccc2)n1 the results were ALDH1A1 block 1.1µM*.
`CC1=NN(c2ccc(S(=O)(=O)O)cc2C)C(=[OH+])[C@H]1N=Nc1cc(S(=O)(=O)O)ccc1C(=O)O.O.[Cr]` gave ALOX12 inhib 0%[11.4 µM], HPGD block -16% and ALDH1A1 block inconclusive.
Screening CCOP(=S)(OCC)SCC(=O)NC(C)(CC)C(=O)O (stereo unspecified) returned PNC assembly inh -111*, ALOX12 inhib 8%, HPGD block -8%, ALDH1A1 block 5% and LMNA splice mod 1%.
For Oc1c(Br)cc(Br)cc1Oc1ccc(Br)cc1Br the results were PNC assembly inh -2, ALOX12 inhib -24%, HPGD block 7.1µM*, ALDH1A1 block -1% and LMNA splice mod inconclusive.
For C[C@@H]1O[C@@H](OC2CC(O)C3(CO)C4C(CCC3(O)C2)C2(O)CCC(C3=CC(=O)OC3)C2(C)C[C@H]4O)[C@H](O)[C@H](O)[C@H]1O (stereo partly specified) the results were ALOX12 inhib -2%[0.00818 µM], HPGD block -3% and ALDH1A1 block 14%.
`O=C1NC(=O)N(Cc2ccco2)C(=O)/C1=C/c1ccc(-c2cccc([N+](=O)[O-])c2)o1` gave PNC assembly inh 19, ALOX12 inhib -14%, HPGD block 5µM*, ALDH1A1 block 7.1µM* and LMNA splice mod -11%.
`O=C1NC(=S)N(Cc2ccco2)C(=O)/C1=C\c1cccs1` gave ALDH1A1 block 18µM*.
Screening C=CC(=O)OCC(C)C returned ALOX12 inhib 0%, HPGD block -9% and ALDH1A1 block 16%.
For O=[N+]([O-])c1cccc2ccccc12 the results were ALOX12 inhib -3%, HPGD block -5% and ALDH1A1 block inconclusive.
CN(CCc1ccc(Cl)c(Cl)c1)[C@@H]1CCCC[C@@H]1N1CCCC1 was read as ALDH1A1 block 3.5µM*.
For S=c1[nH]nc(-c2ccco2)n1-c1cccc2ccccc12 the results were PNC assembly inh 19, ALOX12 inhib -4%, HPGD block inconclusive, ALDH1A1 block inconclusive and LMNA splice mod -10%.
For CC(=O)Nc1ccccc1C(=O)OCC(=O)c1ccccc1Cl the results were PNC assembly inh -22, ALOX12 inhib 1%, HPGD block -10%, ALDH1A1 block -11% and LMNA splice mod -16%.
O=Cc1cn(Cc2c(F)cccc2Cl)c2ccccc12 was read as ALDH1A1 block 3.2µM*.
`Brc1c(Br)c(Br)c2n[nH]nc2c1Br` gave ALOX12 inhib -2%, HPGD block inconclusive, ALDH1A1 block inconclusive and LMNA splice mod inconclusive.
S=C(c1ccc(Cl)cc1)N1CCOCC1 was read as PNC assembly inh 22, ALOX12 inhib -2%, HPGD block 22µM*, ALDH1A1 block inconclusive and LMNA splice mod -3%.
O=C1C2CCCN2C(c2cccnc2)N1c1ccc(Cl)c(Cl)c1 (stereo unspecified) was read as PNC assembly inh 72, ALOX12 inhib -2%, HPGD block -7%, ALDH1A1 block -4% and LMNA splice mod -2%.
O=NN(c1ccccc1)c1ccccc1 was read as ALOX12 inhib -9%, HPGD block -6% and ALDH1A1 block inconclusive.
O=[N+]([O-])c1ccccc1 was read as ALOX12 inhib -1%, HPGD block -10%, ALDH1A1 block 32µM* and LMNA splice mod inconclusive.
`CCC(=O)Nc1ccc(Cl)c(Cl)c1` gave ALOX12 inhib -9%, HPGD block -26%, ALDH1A1 block -6% and LMNA splice mod 2%.
For CC(=O)OC(C)(C)/C=C/C(=O)[C@](C)(O)[C@H]1[C@H](O)C[C@@]2(C)[C@@H]3CC=C4[C@H](C[C@H](O)C(=O)C4(C)C)[C@]3(C)C(=O)C[C@]12C the results were PNC assembly inh -115*, ALOX12 inhib -1%, HPGD block -11%, ALDH1A1 block 1% and LMNA splice mod inconclusive.
`O=C(CN1CCCCC1)NCC(=O)Nc1ccc(Br)cc1C(=O)c1ccccc1` gave PNC assembly inh 52, ALOX12 inhib 0%, HPGD block 28µM*, ALDH1A1 block 10% and LMNA splice mod 11%.
For CC1CC[C@@]2(OC1)OC1C(O)C3C4CC[C@H]5CC(O[C@@H]6O[C@@H](CO)[C@H](OC7OC(CO)C(O)C(OC8OCC(O)C(O)[C@H]8O)[C@@H]7O[C@@H]7OC(CO)[C@H](O)[C@@H](O[C@@H]8OC(CO)C(O)C(O)C8O)C7O)C(O)C6O)C(O)C[C@]5(C)C4CC[C@]3(C)C1C2C (stereo partly specified) the results were ALOX12 inhib -2%, HPGD block -4% and ALDH1A1 block -4%.

Compound activity from PubChem BioAssay.
